The list is not random: actives were taken first. Their share in the collection is about 7.2%.
ALR H2O2 inh = inhibitors of human sulfhydryl oxidase ALR. P55789. purified ALR, DTT oxidation, H2O2 HRP-luminol luminescence. 3.8% of 290,000 active. inhibition, % (no concentration beside the values);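 active = mean replicate inhibition above about 79%, with every replicate also reaching it, limit read from the data; inconclusive = only one of the two criteria met; inactive = mean below limit and not every replicate reaching it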
VLA-4 inh = inhibition in a human VLA-4 binding assay; 0.2% of 330,000 active; inhibition, % (about 7 µM as worked out from the volumes in the protocol); VLA-4 expressing cells, ligand binding flow cytometry; AID 2557; P13612; in the data active = inhibition above about 50%
Target sequence (P13612 whole entry, looked up): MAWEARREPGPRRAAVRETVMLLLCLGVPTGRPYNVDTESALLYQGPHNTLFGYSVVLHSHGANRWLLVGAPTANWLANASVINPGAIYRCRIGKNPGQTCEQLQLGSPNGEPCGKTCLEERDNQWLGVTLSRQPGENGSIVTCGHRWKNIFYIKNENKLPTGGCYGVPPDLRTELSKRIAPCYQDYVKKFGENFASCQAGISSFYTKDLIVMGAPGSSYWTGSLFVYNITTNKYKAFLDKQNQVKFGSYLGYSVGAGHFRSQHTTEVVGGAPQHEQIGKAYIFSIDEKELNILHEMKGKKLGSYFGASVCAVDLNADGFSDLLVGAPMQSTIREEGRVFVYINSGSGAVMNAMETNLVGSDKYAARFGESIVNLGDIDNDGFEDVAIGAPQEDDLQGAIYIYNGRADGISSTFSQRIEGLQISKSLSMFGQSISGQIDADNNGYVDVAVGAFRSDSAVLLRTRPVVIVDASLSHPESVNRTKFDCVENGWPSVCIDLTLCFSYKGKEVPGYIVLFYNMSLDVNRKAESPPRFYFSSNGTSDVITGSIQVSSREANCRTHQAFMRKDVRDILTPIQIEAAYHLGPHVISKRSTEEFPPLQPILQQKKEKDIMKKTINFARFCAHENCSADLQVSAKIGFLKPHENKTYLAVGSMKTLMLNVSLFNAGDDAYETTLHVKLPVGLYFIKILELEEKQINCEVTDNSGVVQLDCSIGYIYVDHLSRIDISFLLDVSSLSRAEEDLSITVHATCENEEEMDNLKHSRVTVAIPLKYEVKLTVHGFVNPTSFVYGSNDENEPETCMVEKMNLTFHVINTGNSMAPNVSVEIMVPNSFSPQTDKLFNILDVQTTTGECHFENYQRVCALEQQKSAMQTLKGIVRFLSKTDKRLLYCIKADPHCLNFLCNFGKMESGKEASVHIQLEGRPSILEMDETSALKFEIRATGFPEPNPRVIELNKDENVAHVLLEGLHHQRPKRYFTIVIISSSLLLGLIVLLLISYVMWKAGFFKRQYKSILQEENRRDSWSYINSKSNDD
AHR activator = activators of human aryl hydrocarbon receptor; P35869; AHR-responsive luciferase reporter cells, luminescence; activation, % at 5 µM; 2.5% of 320,000 active; in the data active = activation above about 47%;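 also: 0% = vehicle wells and 100% = reference agonist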
Efflux pump inh = antifungal efflux pump inhibition, Nile Red retention. S. cerevisiae Candida pump triplex. inhibition, % at 10 µM. 0.44% of 330,000 active. AID 485275;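 active = plate passing quality check with inhibition over a set limit, or well fluorescence over plate mean plus 4 SD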;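 also: Nile Red retained in pooled yeast measured as flow cytometry median fluorescence; 0% = buffer negative control and 100% = Enniatin B positive control; higher means more Nile Red kept so more efflux inhibition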
SUMO Mot1 rescue = inhibitors of SUMOylation pathway: yeast Mot1-301 growth rescue | growth rescue, % at 18.8 µM | S. cerevisiae Mot1-301 growth rescue, ATP luminescence, 38.5C; percent above DMSO median, 100 means doubled | 1% of 320,000 active | AID 2716;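 active = every valid replicate shows activation above 250% relative to neutral control wells; inactive = the rest, any valid replicate at or below 250%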;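 also: OY570 slx delta 5 strain wells were the positive control but not used for scaling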
A1 inh = inhibitors of the anti-apoptotic protein A1, read as caspase activation; MEF A1-2A-BIM cells, Caspase-Glo 3/7 luminescence, 3 h; percent of clofoctol response, vehicle zero; caspase activation, % (no concentration beside the values); 0.066% of 330,000 active; AID 2462;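 active = over half of replicate activation scores above 10%, or exactly half above 10 with the replicate mean above 10; inconclusive = replicate mean below 10 yet half the replicates above 10; inactive = over half of replicates below 10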
VLA-4 mod pick = confirmation of allosteric modulators of human VLA-4 integrin; 2% of 1,300 active; U937 cells, HUTS-21 LIBS mAb binding, flow cytometry; LDV ligand present at threefold Kd; inhibition, % at 6.7 µM; shares compounds with VLA-4 inh; in the data active = inhibition above about 40%;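 also: 0% = ligand without compound and 100% = no ligand background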
Starred values were filed as active, the others as inactive; ? = inconclusive; . = no result given; ! = repeats disagree.

SMILES	ALR H2O2 inh	VLA-4 inh	AHR activator	Efflux pump inh	SUMO Mot1 rescue	A1 inh	VLA-4 mod pick
COc1ccc(C)cc1NC(=O)Nc1ccccc1	7	50*	26	0	-2	-1	-4
CC(=O)Nc1c(C(=O)C2CC2)oc2ccccc12	-10	-8	4	0	-4	0	.
C[C@@H](NC(=O)[C@@H]1Cc2ccccc2CN1)C(=O)NC1CCCCC1	5	51*	2	0	-20	0	-1
Cc1c(NC(=O)COc2ccccc2Cl)c(=O)n(-c2ccccc2)n1C	-1	9	0	0	-3	0	.
Cc1ccc(C(=O)Nc2nc(-c3ccccn3)cs2)cc1S(=O)(=O)N1CCOCC1	-6	-15	10	0	-3	0	.
CCOC(=O)N1CCN(C(=O)COC(=O)c2ccc(Cl)nc2)CC1	3	-3	-1	0	-11	0	.
COc1ccc(-n2c(=S)[nH]c3cc(C(=O)NCCCN4CCOCC4)ccc3c2=O)cc1OC	6	56*	-2	0	70	2	-9
Cc1c(NC(=O)c2cc(C(C)C)on2)c(=O)n(-c2ccccc2)n1C	-6	.	1	0	13	1	12
CC(CCc1ccccc1)NC(=O)c1ccc2nc(N3CCOCC3)sc2c1 (stereo not given)	-1	9	7	0	-11	0	.
CC(=O)OCC1(C)CN(c2ccccc2)N(C(C)=O)C1=O (stereo not given)	57	2	3	0	133	0	.
COc1ccc(CNC(=O)C2CCN(S(C)(=O)=O)CC2)c(OC)c1	-2	53*	0	0	-10	0	1
CCCC[C@@H]1C=C(C(=O)O)[C@H](c2ccc(Cl)cc2)N1S(=O)(=O)c1ccc(C)cc1	14	39	-2	0	53	-1	4
Cc1cccc(C(=O)Nc2ccc(C(=O)Nc3ccc(O)cc3)cc2)c1	-17	4	-7	0	-12	-1	.
O=C(NCc1ccccn1)C(=O)NCC1OCCN1S(=O)(=O)c1ccc(F)cc1 (stereo not given)	-2	-2	1	0	-2	1	.
NC(=O)C1CCCN(C(=S)NCc2ccc3c(c2)OCO3)C1 (stereo not given)	3	0	1	0	4	0	.
O=C(CNC1CCCCC1)Nc1cccc(C(F)(F)F)c1	-16	10	9	0	-17	0	.
Cc1ccc2[nH]c(=O)c(CNS(=O)(=O)c3ccccc3)c(-c3ccccc3)c2c1	0	1	16	1	-16	0	.
CCCCOc1ccc(C(=O)NCC(=O)NC2CCCCC2)cc1	-2	-13	1	0	-10	0	.
Cc1[nH]c2ccccc2c1/C=N/NC(=O)c1ccccc1	24	45	68*	0	-7	0	-7
COc1ccc(C(=O)NCC(=O)N2CCCC(C(F)(F)F)C2)cc1OC (stereo not given)	5	-2	0	0	-16	0	.
COc1ccc(CNC(=O)Cn2c(=O)oc3ccccc32)cc1OC	-11	97*	4	0	6	0	-11
CC(=O)c1ccc(NC(=O)c2cc(C)nc3ccccc23)cc1	3	-1	4	0	-2	1	.
Cc1cc2c(cc1C)C(c1ccccc1OC(C)C)CC(=O)N2 (stereo not given)	-7	3	52*	0	-6	1	-5
CC1CN(CCOCCSc2ccccc2)CC(C)O1 (stereo not given)	-4	46	4	0	200	1	2
Cc1cccnc1NC(=O)Nc1ccccc1	1	1	4	0	15	-4	.
SMILES	ALR H2O2 inh	VLA-4 inh	AHR activator	Efflux pump inh	SUMO Mot1 rescue	A1 inh	VLA-4 mod pick
O=C(CCN1CCN(c2ccccc2F)CC1)c1ccc(Br)cc1	11	2	0	0	6	0	.
Cc1cc(N)n(-c2cc(C)c3ccccc3n2)n1	.	2	23	0	.	0	.
CCCC(=O)NNC(=O)CCC(=O)NCc1ccccc1	2	11	-2	0	-2	0	.
Cc1noc(/C=C/N(C)C)c1S(=O)(=O)N1CCN(c2ccccc2)CC1	16	-14	2	0	3	.	.
CC(NC(=O)NC1CCCCC1)c1ccc2c(c1)OCO2 (stereo not given)	1	41	0	0	14	0	8
O=C(Nc1ccc(F)cc1F)c1ccc2nc(N3CCOCC3)sc2c1	.	33	6	1	-17	-2	14
COc1cccc(-n2c(Cc3cc(=O)[nH]c(=O)[nH]3)nnc2SCC(=O)N2CCCC2)c1	.	-8	-1	0	2	0	15
COC(=O)c1cc2c(ccn2-c2ccc(F)cc2)n1C(C)C	.	63*	14	0	18	0	10
Nc1nc(F)nc2c1ncn2[C@@H]1O[C@H](CO)[C@@H](O)[C@H]1O	-13	6	-5	0	359	4	1
CCCC[C@@H]1C=C(C(=O)O)[C@H](c2ccc3c(c2)OCO3)N1S(=O)(=O)c1ccc(C)cc1	.	6	0	0	8	0	-3
Cc1noc(C)c1COc1ccc(C(=O)NCCc2ccc(F)cc2)cc1	.	50*	0	0	4	-1	12
O=C(CNS(=O)(=O)c1ccccc1)NNC(=O)C(Cl)Cl	0	2	0	0	1	0	.
CCOc1ccc(N/C(=C(/C(Cl)=C(Cl)Cl)[N+](=O)[O-])n2cncn2)cc1	-74	-91	15	0	1	-1	.
O=C(NN=C1CCCCCC1)c1ccc(Cl)s1	-10	2	.	0	-20	0	.
COc1ccc(Nc2nc(OC)nc(OC)n2)cc1	14	3	7	0	-17	0	.
C#CCNC(=O)C1=C[C@H](c2ccc(Br)cc2)C[C@H](OCCCCO)O1	.	27	0	0	-12	-1	.
COc1cc(OC)cc(C(=O)NNC(=S)NCc2ccco2)c1	10	53*	9	0	6	1	8
Cc1ccc(/C(C#N)=C\c2ccc(N3CCOCC3)o2)cc1	-20	-110	-1	0	31	1	.
CCS(=O)(=O)c1ccc(N)cc1	-8	58*	0	0	7	0	7
CCC(=O)c1cn(CC(=O)Nc2ccc(OC)cc2)c2ccccc12	-5	57*	3	0	-2	-1	8

Assay outcomes from PubChem BioAssay.
